# Data published in PubChem BioAssay AID1159580 (chemical genetic matrix, 2015).
# Where “and” joins values, the source holds several entries; their conditions need not be identical. Equal entries are not always repeated. Screen size: about 5,500 compounds; about 2,000 (36%) were called active. Roughly 18% stayed inconclusive and do not appear here. The list shows a part of the results. A number with no mark means an inactive call. Cut-off read from the data, not from the text of the source: active = normalized growth mostly below about 0.91 (no sharp cut-off); inconclusive = no clear call, values can overlap the other calls; inactive = mostly above about 0.92.
# Experiment: chemical genetic growth profiling, strain panel (AID 1159580);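 note: tested at 20 µM; growth read once vehicle control cultures reached saturation at 30 °C; 1 = growth at the plate median or of vehicle wells; lower values mean less growth of the strain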
# Settings: S. cerevisiae deletion strains, growth OD
structure (smiles),measurement,setting,value
CC(=O)O[C@H]1CC[C@@]2(C)C(C[C@@H](OC(C)=O)[C@@]3(C)C4=CC(=O)O[C@@H](c5ccoc5)[C@]4(C)CCC23)C1(C)C (stereo partly drawn),normalized growth,"locus YAL021C, strain ccr4, hits give low values",1
same,normalized growth,"locus YAL026C, strain drs2, hits give low values",1.01
same,normalized growth,"locus YAL030W, strain snc1, hits give low values",0.999
same,normalized growth,"locus YBL061C, strain skt5, hits give low values",0.997
same,normalized growth,"locus YBR009C, strain hhf1, hits give low values",1.02
same,normalized growth,"locus YBR021W, strain FUR4, hits give low values",0.981
same,normalized growth,"locus YBR023C, strain chs3, hits give low values",0.996
same,normalized growth,"locus YBR171W, strain sec66, hits give low values",1
same,normalized growth,"locus YBR229C, strain ROT2, hits give low values",1.01
same,normalized growth,"locus YBR231C, strain swc5, hits give low values",1.01
same,normalized growth,"locus YBR279W, strain paf1, hits give low values",1
same,normalized growth,"locus YCL011C, strain gbp2, hits give low values",1.01
same,normalized growth,"locus YCL016C, strain dcc1, hits give low values",1.01
same,normalized growth,"locus YCL029C, strain bik1, hits give low values",0.989
same,normalized growth,"locus YCL061C, strain MRC1, hits give low values",0.994
same,normalized growth,"locus YCL069W, strain vba3, hits give low values",1.02
same,normalized growth,"locus YCR088W, strain abp1, hits give low values",1
same,normalized growth,"locus YDL005C, strain med2, hits give low values",1
same,normalized growth,"locus YDL035C, strain GPR1, hits give low values",1.02
same,normalized growth,"locus YDL040C, strain nat1, hits give low values",1
same,normalized growth,"locus YDL074C, strain BRE1, hits give low values",1
same,normalized growth,"locus YDL101C, strain DUN1, hits give low values",0.999
same,normalized growth,"locus YDL134C, strain PPH21, hits give low values",1
same,normalized growth,"locus YDL185W, strain tfp1, hits give low values",1
same,normalized growth,"locus YDL192W, strain arf1, hits give low values",0.988
same,normalized growth,"locus YDR001C, strain nth1, hits give low values",1
same,normalized growth,"locus YDR069C, strain doa4, hits give low values",1.02
same,normalized growth,"locus YDR101C, strain arx1, hits give low values",1.01
same,normalized growth,"locus YDR137W, strain rgp1, hits give low values",0.96
same,normalized growth,"locus YDR150W, strain NUM1, hits give low values",1.01
same,normalized growth,"locus YDR159W, strain sac3, hits give low values",1
same,normalized growth,"locus YDR162C, strain NBP2, hits give low values",0.992
same,normalized growth,"locus YDR195W, strain ref2",1.02
same,normalized growth,"locus YDR297W, strain sur2, hits give low values",1.02
same,normalized growth,"locus YDR318W, strain mcm21, hits give low values",0.998
same,normalized growth,"locus YDR334W, strain swr1, hits give low values",1.01
same,normalized growth,"locus YDR335W, strain msn5, hits give low values",0.997
same,normalized growth,"locus YDR388W, hits give low values",1
same,normalized growth,"locus YDR392W, strain spt3, hits give low values",0.974
same,normalized growth,"locus YDR502C, strain sam2, hits give low values",0.992
same,normalized growth,"locus YEL003W, strain gim4, hits give low values",1
same,normalized growth,"locus YEL037C, strain rad23, hits give low values",1
same,normalized growth,"locus YEL061C, strain CIN8 (second series), hits give low values",1.01
same,normalized growth,"locus YEL061C, strain CIN8, hits give low values",1.01
same,normalized growth,"locus YER015W, strain faa2, hits give low values",0.991
same,normalized growth,"locus YER016W, strain bim1, hits give low values",0.997
same,normalized growth,"locus YER110C, hits give low values",0.992
same,normalized growth,"locus YER111C, strain swi4, hits give low values",1.01
same,normalized growth,"locus YER155C, strain BEM2 (second series), hits give low values",0.992
same,normalized growth,"locus YER155C, strain BEM2, hits give low values",1.01
same,normalized growth,"locus YER167W, strain BCK2, hits give low values",1.01
same,normalized growth,"locus YFR010W, strain ubp6, hits give low values",1
same,normalized growth,"locus YGL078C, strain dbp3, hits give low values",0.992
same,normalized growth,"locus YGL086W, strain mad1, hits give low values",1.01
same,normalized growth,"locus YGL167C, strain pmr1, hits give low values",1.01
same,normalized growth,"locus YGL173C, strain kem1, hits give low values",1.01
same,normalized growth,"locus YGL227W, strain vid30, hits give low values",0.997
same,normalized growth,"locus YGL240W, strain doc1, hits give low values",1.02
same,normalized growth,"locus YGL248W, strain PDE1, hits give low values",1
same,normalized growth,"locus YGL253W, strain hxk2, hits give low values",1
same,normalized growth,"locus YGR078C, strain PAC10, hits give low values",0.988
same,normalized growth,"locus YGR135W, strain pre9, hits give low values",0.975
same,normalized growth,"locus YGR229C, strain SMI1, hits give low values",1
same,normalized growth,"locus YGR252W, strain gcn5, hits give low values",0.929
same,normalized growth,"locus YHR013C, strain ard1, hits give low values",0.978
same,normalized growth,"locus YHR027C, strain rpn1, hits give low values",1.01
same,normalized growth,"locus YHR030C, strain SLT2, hits give low values",0.955
same,normalized growth,"locus YHR079C, strain IRE1 (second series), hits give low values",0.993
same,normalized growth,"locus YHR079C, strain IRE1, hits give low values",0.98
same,normalized growth,"locus YHR094C, strain hxt1, hits give low values",0.998
same,normalized growth,"locus YHR129C, strain ARP1, hits give low values",1.01
same,normalized growth,"locus YHR142W, strain chs7, hits give low values",1
same,normalized growth,"locus YHR200W, strain rpn10, hits give low values",0.994
same,normalized growth,"locus YIL066C, strain RNR3, hits give low values",1.02
same,normalized growth,"locus YIL073C, strain SPO22, hits give low values",1.02
same,normalized growth,"locus YIL125W, strain kgd1, hits give low values",1.01
same,normalized growth,"locus YIR030C, strain dcg1, hits give low values",0.991
same,normalized growth,"locus YJL092W, strain hpr5, hits give low values",0.996
same,normalized growth,"locus YJL095W, strain BCK1 (second series), hits give low values",0.99
same,normalized growth,"locus YJL095W, strain BCK1, hits give low values",0.985 and 0.949
same,normalized growth,"locus YJL115W, strain asf1, hits give low values",0.993
same,normalized growth,"locus YJL129C, strain trk1, hits give low values",0.99
same,normalized growth,"locus YJL134W, strain LCB3, hits give low values",1.01
same,normalized growth,"locus YJL154C, strain vps35, hits give low values",0.994
same,normalized growth,"locus YJL164C, strain tpk1, hits give low values",1.01
same,normalized growth,"locus YJL166W, strain qcr8, hits give low values",1.02
same,normalized growth,"locus YJL168C, strain set2, hits give low values",0.986
same,normalized growth,"locus YJL187C, strain SWE1 (second series), hits give low values",0.997
same,normalized growth,"locus YJL187C, strain SWE1, hits give low values",1.01
same,normalized growth,"locus YJR066W, strain TOR1, hits give low values",0.9
same,normalized growth,"locus YJR075W, strain HOC1, hits give low values",1.01
same,normalized growth,"locus YKL009W, strain mrt4, hits give low values",1.21 [resistant] (active)
same,normalized growth,"locus YKL068W, hits give low values",0.984
same,normalized growth,"locus YKL085W, strain MDH1 (second series), hits give low values",1.02
same,normalized growth,"locus YKL085W, strain MDH1, hits give low values",1.02
same,normalized growth,"locus YKL160W, strain elf1, hits give low values",1
same,normalized growth,"locus YKL190W, strain CNB1, hits give low values",1
same,normalized growth,"locus YKR001C, strain vps1, hits give low values",0.983
same,normalized growth,"locus YKR026C, strain gcn3, hits give low values",1.01
same,normalized growth,"locus YKR091W, strain srl3, hits give low values",1
same,normalized growth,"locus YLL001W, strain dnm1, hits give low values",1.01
same,normalized growth,"locus YLL026W, hits give low values",0.995
same,normalized growth,"locus YLL041C, strain sdh2, hits give low values",0.987
same,normalized growth,"locus YLR027C, strain aat2, hits give low values",1
same,normalized growth,"locus YLR039C, strain RIC1, hits give low values",0.985
same,normalized growth,"locus YLR058C, strain SHM2, hits give low values",1.01
same,normalized growth,"locus YLR102C, strain apc9, hits give low values",0.997
same,normalized growth,"locus YLR113W, strain HOG1, hits give low values",0.966
same,normalized growth,"locus YLR221C, strain rsa3, hits give low values",1.02
same,normalized growth,"locus YLR258W, strain gsy2, hits give low values",0.995
same,normalized growth,"locus YLR262C, strain YPT6 (second series), hits give low values",0.979
same,normalized growth,"locus YLR262C, strain YPT6, hits give low values",1.02
same,normalized growth,"locus YLR268W, strain sec22, hits give low values",1.01
same,normalized growth,"locus YLR320W, strain mms22, hits give low values",0.999
same,normalized growth,"locus YLR342W, strain FKS1, hits give low values",1
same,normalized growth,"locus YLR357W, strain rsc2, hits give low values",1.01
same,normalized growth,"locus YLR370C, strain arc18, hits give low values",1.02
same,normalized growth,"locus YLR371W, strain rom2, hits give low values",1
same,normalized growth,"locus YLR384C, strain iki3, hits give low values",0.987
same,normalized growth,"locus YLR418C, strain cdc73, hits give low values",0.954
same,normalized growth,"locus YML016C, strain PPZ1, hits give low values",1.01
same,normalized growth,"locus YML032C, strain rad52, hits give low values",0.985
same,normalized growth,"locus YML120C, strain ndi1, hits give low values",1.02
same,normalized growth,"locus YML124C, strain tub3, hits give low values",0.987
same,normalized growth,"locus YMR058W, strain fet3, hits give low values",1
same,normalized growth,"locus YMR078C, strain ctf18, hits give low values",0.981
same,normalized growth,"locus YMR125W, strain sto1, hits give low values",0.99
same,normalized growth,"locus YMR129W, hits give low values",1
same,normalized growth,"locus YMR205C, strain PFK2, hits give low values",1.01
same,normalized growth,"locus YMR223W, strain ubp8, hits give low values",0.983
same,normalized growth,"locus YMR231W, strain pep5, hits give low values",0.991
same,normalized growth,"locus YMR263W, strain SAP30, hits give low values",1.01
same,normalized growth,"locus YMR307W, strain GAS1, hits give low values",1.03
same,normalized growth,"locus YNL067W, strain RPL9B, hits give low values",0.997
same,normalized growth,"locus YNL071W, strain lat1, hits give low values",1.01
same,normalized growth,"locus YNL153C, strain GIM3, hits give low values",0.999
same,normalized growth,"locus YNL183C, strain NPR1, hits give low values",0.935
same,normalized growth,"locus YNL209W, strain ssb2, hits give low values",1.02
same,normalized growth,"locus YNL233W, strain BNI4, hits give low values",1.02
same,normalized growth,"locus YNL248C, strain rpa49, hits give low values",1.01
same,normalized growth,"locus YNL250W, strain rad50, hits give low values",0.995
same,normalized growth,"locus YNL271C, strain bni1, hits give low values",1
same,normalized growth,"locus YNL298W, strain CLA4, hits give low values",1.01
same,normalized growth,"locus YNL307C, strain MCK1, hits give low values",0.995
same,normalized growth,"locus YNL322C, strain KRE1 (second series), hits give low values",0.987
same,normalized growth,"locus YNL322C, strain KRE1, hits give low values",1.01
same,normalized growth,"locus YNR049C, strain mso1, hits give low values",1.01
same,normalized growth,"locus YNR052C, strain pop2, hits give low values",0.987
same,normalized growth,"locus YOL006C, strain TOP1, hits give low values",0.965
same,normalized growth,"locus YOL012C, strain htz1",1.15
same,normalized growth,"locus YOL147C, strain pex11, hits give low values",1
same,normalized growth,"locus YOR001W, strain rrp6, hits give low values",1.01
same,normalized growth,"locus YOR061W, strain CKA2, hits give low values",1.01
same,normalized growth,"locus YOR069W, strain VPS5, hits give low values",1
same,normalized growth,"locus YOR070C, strain gyp1, hits give low values",1.01
same,normalized growth,"locus YOR080W, strain dia2, hits give low values",1
same,normalized growth,"locus YOR083W, strain WHI5, hits give low values",1
same,normalized growth,"locus YOR106W, strain vam3, hits give low values",1.03
same,normalized growth,"locus YOR136W, strain idh2, hits give low values",0.992
same,normalized growth,"locus YOR144C, strain elg1, hits give low values",0.995
same,normalized growth,"locus YOR184W, strain ser1, hits give low values",1.01
same,normalized growth,"locus YOR231W, strain MKK1, hits give low values",0.957
same,normalized growth,"locus YOR265W, strain rbl2, hits give low values",1.02
same,normalized growth,"locus YOR270C, strain vph1, hits give low values",0.886
same,normalized growth,"locus YOR290C, strain snf2, hits give low values",0.998
same,normalized growth,"locus YOR316C, strain cot1, hits give low values",0.997
same,normalized growth,"locus YPL051W, strain arl3, hits give low values",0.997
same,normalized growth,"locus YPL055C, strain LGE1, hits give low values",1.03
same,normalized growth,"locus YPL078C, strain atp4, hits give low values",1.01
same,normalized growth,"locus YPL106C, strain sse1, hits give low values",1.02
same,normalized growth,"locus YPL240C, strain hsp82, hits give low values",0.998
same,normalized growth,"locus YPL241C, strain CIN2, hits give low values",1
same,normalized growth,"locus YPL256C, strain CLN2, hits give low values",0.96
same,normalized growth,"locus YPR119W, strain clb2, hits give low values",0.992
same,normalized growth,"locus YPR141C, strain kar3, hits give low values",0.99
same,normalized growth,"locus YPR163C, strain tif3, hits give low values",0.989
same,normalized growth,"locus YPR167C, strain met16, hits give low values",0.985
same,normalized growth,"strain wtn01, hits give low values",0.993
